The structures appear in SMILES notation. Inconclusive results are not listed. Entries that show only a call come without a potency. Active and inactive are the calls of the source. The call rests on the fitted dose curve; in most records, active means well fitted inhibition curve with a large enough effect; inconclusive means small, poorly fitted or top-dose-only effect; inactive means flat fitted curve, though single readings scatter.

The target of this assay is Calcium and integrin-binding protein 1 (Homo sapiens) (UniProt Q99828). The assay is described as follows: Primary qHTS for Identification of Calcium Integrin Binding Protein 1 (CIB1) Competitor (AID 1508620).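 Further: GST tagged CIB1 binding a fluorescein labelled alphaIIb integrin peptide tracer; top concentration of the series differs between compounds.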 Conditions: CIB1-GST / FITC-alphaIIb peptide fluorescence polarization; series mostly up to 114 µM. The text has this: Assay Provider: Ulhas P. Naik, PhD Sidney Kimmel Medical College Thomas Jefferson University, Philadelphia, PA Primary function of platelets is to maintain hemostasis. At the site of vascular injury, platelets adhere to adhesive proteins such as collagen and von Willebrand factor. Adherent platelets are activated and generate soluble platelet agonists such as thrombin, ADP and thromboxane A2. Following exposure of circulating platelets to these agonists, results in platelet shape change, granule secretion and activation of platelet integrin alphaIIb-beta3. Ligand binding to activated integrin alphaIIb-beta3 triggers outside-in signaling, leading to platelet aggregation, stabilization of platelet plug, and clot retraction. Upon atherosclerotic plaque rupture also causes platelet plug formation, which underlies a number of cardiovascular diseases such as myocardial infraction and stroke. A number of anti-platelet drugs such as aspirin, clopidogrel, prasugrel, vorapaxar, and eptifibatide are currently available to prevent the thrombotic complications. However, these anti-platelet agents have several limitations including inherent variability in individual responses, developing resistance, and serious bleeding side effects. For these reasons they are not suitable for long-term protection. Based on the experiences with current anti-platelet drugs, it appears that the most useful therapeutic approach is to intersect the secondary responses such as integrin outside-in signaling or recruitment of platelets by TxA2 and secreted ADP. Compounds, which can largely preserve the primary hemostatic function of platelets but inhibit secondary response will be most desired therapeutic agents for treatment of cardiovascular disease. CIB1 is a calcium integrin binding protein, which specifically interact with the alphaIIb subunit of integrin alphaIIb-beta3. Binding of CIB1 to alphaIIb regulates the outside-in signaling in platelets, which is needed for thrombus stabilization and thrombus growth. […] Therefore, we propose that discovery of a small molecule that can prevent the association of CIB1 and alphaIIb-beta3 will be a potential anti-platelet agent that can block the thrombus formation without undue effect on hemostasis. Reference: [1] Naik MU, Nigam A, Manrai P, et al. CIB1 deficiency results in impaired thrombosis: the potential role of CIB1 in outside-in signaling through integrin alpha IIb beta 3. J Thromb Haemost.
Sequence of Calcium and integrin-binding protein 1 (Homo sapiens) (Q99828 whole entry, looked up): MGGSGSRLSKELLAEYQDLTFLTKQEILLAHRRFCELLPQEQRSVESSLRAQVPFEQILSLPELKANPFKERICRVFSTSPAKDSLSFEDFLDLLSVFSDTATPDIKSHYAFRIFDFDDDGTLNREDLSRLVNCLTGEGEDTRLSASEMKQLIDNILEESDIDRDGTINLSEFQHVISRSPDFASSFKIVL
PROTOCOL TABLES SEQUENCE No. (1, 2, 3, etc.); […] (e.g., Cells, Incubation, Reagent, etc.); VALUE and DESCRIPTION. 1; Reagent; 3 uL; Protein or buffer (4/3x) 2; Compound; 46 nL; Control inhibitor / compound library 3; Time; 15 min; Room temperature incubation 4; Reagent; 1 uL; Fluorescent labeled peptide (4x) 5; Time; 1000 rpm; Centrifuge 6; Time; 15 min; Room temperature incubation 7; Detection; Ex 480/ Em 540; ViewLux Fluorescence Read NOTES (numbers refer to sequence above) 1; Protein Mixture: C1B1-GST (final concentrations of 1 uM). […] 3; Room temperature incubation. 4; Fluorescent Labeled Peptide: FITC-aIIb (final concentration of 100 nM). Sequence of alphaIIb peptide: Acetyl-[…]-FITC (purity is 95.83%). 5; Centrifuge 1000 rpm (164 g) for 15 seconds. 6; Room temperature incubation. 7; ViewLux Fluorescent Polization Read: excitation = 480(20) / emission = 540(25) S and P; FITC Dichroic mirror.
(qHTS replaces the single test concentration by a dilution series.)
For `CCCCCC=CCC=CCCCCCCCC(=O)OCC`, the Potency result is “inactive”. Then `CC1(C)OC[C@@H](COC(=O)CCc2ccc(OC[C@@H](O)CNCCNC(=O)N3CCOCC3)cc2)O1`, with “inactive”; and `CC(C)(C)NC(=O)[C@@H]1CN(Cc2cccnc2)CCN1C[C@@H](O)C[C@@H](Cc1ccccc1)C(=O)N[C@H]1c2ccccc2C[C@H]1O`, with “inactive”; and `CC1(C)O[C@@H]2C[C@H]3[C@@H]4C[C@H](F)C5=CC(=O)CC[C@]5(C)[C@H]4[C@@H](O)C[C@]3(C)[C@]2(C(=O)CO)O1`, with “inactive”. The entry for `CC(=O)[C@H]1CC[C@H]2[C@@H]3C[C@H](C)C4=CC(=O)CC[C@]4(C)[C@H]3[C@@H](O)C[C@]12C` is “inactive”; for `CCCCCCC[N+](CC)(CC)CCCCc1ccc(Cl)cc1` it is “inactive”; for `Cc1c(C(C)C)c(=O)n(-c2ccccc2)n1C` it is “inactive”.

`Cc1ccc(Nc2c(F)cccc2Cl)c(CC(=O)O)c1`: the Potency entry was “inactive”. Then `CC/C(=C(/CC)c1ccc(O)cc1)c1ccc(O)cc1`, with “inactive”; and `c1ccc(CNCCNCc2ccccc2)cc1`, with “inactive”. Take `CC(CCc1ccccc1)NCC(O)c1ccc(O)c(C(N)=O)c1` (stereo not given): the Potency entry is “inactive”. In the case of `OC[C@H]1O[C@H](O[C@]2(CCl)O[C@H](CCl)[C@@H](O)[C@@H]2O)[C@H](O)[C@@H](O)[C@H]1Cl`, the Potency result was “inactive”.

For the compound `CCN(CC)CCNC(=O)COc1ccc(Cl)cc1`, the Potency result was “inactive”. Regarding `COc1cc2c(cc1OC)C(=O)C(CC1CCN(Cc3ccccc3)CC1)C2` (stereo not given), the Potency result was “inactive”. Then `COc1ccc(C2C(=O)c3ccccc3C2=O)cc1`, with “inactive”; and `NC[C@H]1O[C@H](O[C@H]2[C@H](O)[C@@H](O[C@H]3O[C@H](CO)[C@@H](O)[C@H](N)[C@H]3O)[C@H](N)C[C@@H]2N)[C@H](N)[C@@H](O)[C@@H]1O`, with “inactive”.

`Clc1ccc2c(c1)CCc1cccnc1C2=C1CCNCC1`: the Potency result was “inactive”. With `Cc1c(C)n(CCN(C)C)c2ccc(C(=O)OCCN(C)C)cc12`, the Potency entry was “inactive”. Regarding `CCCCCCCCCCOCC(O)CN` (stereo not given), the Potency result was “inactive”. Regarding `C#C[C@]1(O)CC[C@H]2[C@@H]3CCc4cc(OC5CCCC5)ccc4[C@H]3CC[C@@]21C`, the Potency entry is “inactive”. Take `O=C(N/N=C/c1ccccc1O)c1ccncc1`: the Potency entry was “inactive”. Turning to `CCN(CCCc1ccccc1)CCCc1ccccc1`, the Potency entry was “inactive”. On to `CC(C)n1nc(-c2cc3cc(O)ccc3[nH]2)c2c(N)ncnc21`, for which the Potency entry was “inactive”. Then `COc1c2occc2c(OC)c2c(=O)cc(C)oc12`, with “inactive”; and `CN=C(NC#N)NCCSCc1csc(N=C(N)N)n1`, with “inactive”; and `COc1cc(C=C2CCC/C(=C\c3ccc(O)c(OC)c3)C2=O)ccc1O`, with “inactive”. Take `Cc1cc(=O)n(-c2ccccc2)n1C`: the Potency entry is “inactive”. For `CCN1CCC[C@H]1CNC(=O)c1c(OC)ccc(Br)c1OC`, the Potency entry was “inactive”.

On to `CC(C)(Oc1ccc(Cl)cc1)C(=O)O`, for which the Potency entry was “inactive”. Then `CC(=O)Oc1ccc(C(=C2CCCCC2)c2ccc(OC(C)=O)cc2)cc1`, with “inactive”; and `CN=C(NC#N)Nc1ccc(C2=NNC(=O)CC2C)cc1` (stereo not given), with “inactive”; and `C[C@@H]1C[C@H]2[C@@H]3CCC4=CC(=O)C=C[C@]4(C)[C@@]3(F)[C@@H](O)C[C@]2(C)[C@H]1C(=O)CO`, with “inactive”.

In the case of `N[C@H](Cc1c[nH]c2ccccc12)C(=O)O`, the Potency entry is “inactive”.

As to `CN(C)CCOc1ccccc1Cc1ccccc1`, the Potency entry was “inactive”. Then `Oc1ccc(O)cc1`, with “inactive”. The entry for `NCCc1ccn[nH]1` is “inactive”. Take `C=CCc1ccc(O)c(OC)c1`: the Potency result was “inactive”.

`CCCCC(=O)O[C@]1(C(=O)CO)CC[C@H]2[C@@H]3CCC4=CC(=O)CC[C@]4(C)[C@H]3[C@@H](O)C[C@@]21C`: the Potency result was “inactive”. `C#C[C@]1(OC(C)=O)CC[C@H]2[C@@H]3CCC4=C[C@@H](OC(C)=O)CC[C@@H]4[C@H]3CC[C@@]21C`: the Potency result is “inactive”. As to `CN(C)/N=N/c1nc[nH]c1C(N)=O`, the Potency entry is “inactive”.

Values taken from PubChem BioAssay (NCATS).
